Experimental data from PubChem BioAssay AID1159580 (chemical genetic matrix, 2015).
Several values for one entry are separate records, joined by “and”; a condition that tells them apart may be missing. Identical values can stand only once. The whole screen tested about 5,500 compounds, of which about 2,000 (36%) were called active. Roughly 18% stayed inconclusive and do not appear here. No stated cut-off is given here; in the data, active means normalized growth mostly below about 0.91 (no sharp cut-off); inconclusive means no clear call, values can overlap the other calls; inactive means mostly above about 0.92. Some of the results follow.

Assay: chemical genetic growth profiling, strain panel (AID 1159580);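 further: tested at 20 µM; growth read once vehicle control cultures reached saturation at 30 °C; 1 = growth at the plate median or of vehicle wells; lower values mean less growth of the strain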
Details: S. cerevisiae deletion strains, growth OD

Measured: normalized growth

CCC1(CC)C(=O)C=CNC1=O
inactive: locus YAL021C, strain ccr4, active compounds read low 0.998 | locus YAL026C, strain drs2, active compounds read low 0.996 | locus YAL030W, strain snc1, active compounds read low 1 | locus YBL061C, strain skt5, active compounds read low 1.01 | locus YBR009C, strain hhf1, active compounds read low 1.02 | locus YBR021W, strain FUR4, active compounds read low 1.02 | locus YBR023C, strain chs3, active compounds read low 0.994 | locus YBR171W, strain sec66, active compounds read low 0.985 | locus YBR229C, strain ROT2, active compounds read low 1.01 | locus YBR231C, strain swc5, active compounds read low 0.997 | locus YBR279W, strain paf1, active compounds read low 1 | locus YCL011C, strain gbp2, active compounds read low 0.992 | locus YCL016C, strain dcc1, active compounds read low 0.998 | locus YCL029C, strain bik1, active compounds read low 1.01 | locus YCL061C, strain MRC1, active compounds read low 0.999 | locus YCL069W, strain vba3, active compounds read low 0.993 | locus YCR088W, strain abp1, active compounds read low 0.986 | locus YDL005C, strain med2, active compounds read low 0.999 | locus YDL035C, strain GPR1, active compounds read low 1.02 | locus YDL040C, strain nat1, active compounds read low 0.999 | locus YDL074C, strain BRE1, active compounds read low 0.977 | locus YDL101C, strain DUN1, active compounds read low 1 | locus YDL134C, strain PPH21, active compounds read low 1.03 | locus YDL185W, strain tfp1, active compounds read low 1.02 | locus YDL192W, strain arf1, active compounds read low 1.01 | locus YDR001C, strain nth1, active compounds read low 0.997 | locus YDR069C, strain doa4, active compounds read low 1.02 | locus YDR101C, strain arx1, active compounds read low 0.988 | locus YDR137W, strain rgp1, active compounds read low 1.03 | locus YDR159W, strain sac3, active compounds read low 1.02 | locus YDR162C, strain NBP2, active compounds read low 1.02 | locus YDR195W, strain ref2 0.985 | locus YDR297W, strain sur2, active compounds read low 0.995 | locus YDR318W, strain mcm21, active compounds read low 1.01 | locus YDR334W, strain swr1, active compounds read low 0.959 | locus YDR335W, strain msn5, active compounds read low 0.997 | locus YDR388W, active compounds read low 1.01 | locus YDR392W, strain spt3, active compounds read low 0.945 | locus YDR502C, strain sam2, active compounds read low 0.995 | locus YEL003W, strain gim4, active compounds read low 0.994 | locus YEL037C, strain rad23, active compounds read low 0.991 | locus YEL061C, strain CIN8 (second series), active compounds read low 0.992 | locus YEL061C, strain CIN8, active compounds read low 1 | locus YER015W, strain faa2, active compounds read low 1 | locus YER016W, strain bim1, active compounds read low 0.999 | locus YER110C, active compounds read low 1.03 | locus YER111C, strain swi4, active compounds read low 1.01 | locus YER155C, strain BEM2 (second series), active compounds read low 0.992 | locus YER155C, strain BEM2, active compounds read low 1 | locus YER167W, strain BCK2, active compounds read low 1.02 | locus YFR010W, strain ubp6, active compounds read low 0.985 | locus YGL078C, strain dbp3, active compounds read low 1.02 | locus YGL086W, strain mad1, active compounds read low 0.99 | locus YGL167C, strain pmr1, active compounds read low 1 | locus YGL173C, strain kem1, active compounds read low 1.01 | locus YGL227W, strain vid30, active compounds read low 1 | locus YGL240W, strain doc1, active compounds read low 1.02 | locus YGL248W, strain PDE1, active compounds read low 0.987 | locus YGL253W, strain hxk2, active compounds read low 0.985 | locus YGR078C, strain PAC10, active compounds read low 0.97 | locus YGR135W, strain pre9, active compounds read low 1.05 | locus YGR252W, strain gcn5, active compounds read low 0.996 | locus YHR013C, strain ard1, active compounds read low 1.03 | locus YHR027C, strain rpn1, active compounds read low 0.982 | locus YHR030C, strain SLT2, active compounds read low 1.01 and 1 | locus YHR079C, strain IRE1 (second series), active compounds read low 1.01 | locus YHR079C, strain IRE1, active compounds read low 1.01 | locus YHR094C, strain hxt1, active compounds read low 1.02 | locus YHR129C, strain ARP1, active compounds read low 1.01 | locus YHR142W, strain chs7, active compounds read low 0.964 | locus YHR200W, strain rpn10, active compounds read low 1.01 | locus YIL066C, strain RNR3, active compounds read low 0.996 | locus YIL073C, strain SPO22, active compounds read low 1.07 | locus YIL125W, strain kgd1, active compounds read low 0.999 | locus YIR030C, strain dcg1, active compounds read low 1.01 | locus YJL092W, strain hpr5, active compounds read low 0.992 | locus YJL095W, strain BCK1 (second series), active compounds read low 0.996 | locus YJL095W, strain BCK1, active compounds read low 0.976 and 1.01 | locus YJL115W, strain asf1, active compounds read low 0.973 | locus YJL129C, strain trk1, active compounds read low 0.993 | locus YJL134W, strain LCB3, active compounds read low 1 | locus YJL154C, strain vps35, active compounds read low 0.983 | locus YJL164C, strain tpk1, active compounds read low 1.01 | locus YJL166W, strain qcr8, active compounds read low 1 | locus YJL168C, strain set2, active compounds read low 1 | locus YJL187C, strain SWE1 (second series), active compounds read low 0.982 | locus YJL187C, strain SWE1, active compounds read low 1.01 | locus YJR043C, strain POL32, active compounds read low 0.994
